# PubChem BioAssay AID1558 (National Center for Advancing Translational Sciences (NCATS), 2009)
# Values joined by “and” are separate entries in the source; they are usually repeats but may differ in a detail not shown here. Equal entries are not always repeated. Results filed as inconclusive are left out. Active and inactive are the calls of the source. The call rests on the fitted dose curve; in most records, active means well fitted inhibition curve with a large enough effect; inconclusive means small, poorly fitted or top-dose-only effect; inactive means flat fitted curve, though single readings scatter.
# Molecular target: Microtubule-associated protein tau (Homo sapiens) (UniProt P10636)
# Sequence (P10636 561-689 P618L limits assumed): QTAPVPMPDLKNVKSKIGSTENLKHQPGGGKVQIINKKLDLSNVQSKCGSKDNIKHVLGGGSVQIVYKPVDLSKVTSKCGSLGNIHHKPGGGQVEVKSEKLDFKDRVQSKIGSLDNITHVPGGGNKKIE
# Test: Confirmation Concentration-Response Assay for Inhibitors of Tau Fibril Formation, Thioflavin T Binding
# Settings: recombinant tau K18 P301L (four-repeat tau fragment) heparin fibrillization, ThT fluorescence; series mostly up to 100 µM; activity change, negative = inhibition: at the top concentration
# Excerpt: NIH Molecular Libraries Probe Production Network [MLPCN] NIH Chemical Genomics Center [NCGC] MLPCN Grant: X01 MH083262-01 Assay Provider: Carlo Ballatore, University of Pennsylvania NCGC Assay Overview: The microtubule-associated protein tau is an abundant protein in the axons of neurons that stabilizes microtubules. With its ability to modulate microtubule dynamics, tau contributes directly or indirectly, to key structural and regulatory cellular functions. Particularly important is the influence tau exerts on axonal transport, which allows signaling molecules, trophic factors and other essential cellular constituents to travel along the axons. Under pathological conditions, tau becomes sequestered into insoluble aggregates called neurofibrillary tangles. This phenomenon is believed to have pathological consequences by promoting axonal transport deficits that ultimately lead to synaptic dysfunction and neuronal loss. To identify inhibitors of tau aggregation, a heparin-induced tau fibril formation assay was used that employed a recombinantly expressed fragment of tau, K18 (Q242-E372), bearing a P301L mutation (Gustke et al. 1994; Hong et al. 1998). This assay monitors tau fibrillization by Thioflavin T (ThT) fluorescence. Gustke, N., B. Trinczek, et al. (1994). "Domains of tau protein and interactions with microtubules." Biochemistry 33(32): 9511-22. Hong, M., V. Zhukareva, et al. (1998). "Mutation-specific functional impairments in distinct tau isoforms of hereditary FTDP-17." Science 282(5395): 1914-7. Li, W. and V. M. Lee (2006). "Characterization of two VQIXXK motifs for tau fibrillization in vitro." Biochemistry 45(51): 15692-701. von Bergen, M., S. Barghorn, et al. (2001). "Mutations of tau protein in frontotemporal dementia promote aggregation of paired helical filaments by enhancing local beta-structure." J Biol Chem 276(51): 48165-74.
# For screening, 2 uL/well human K18 P301L (15 uM unlabeled and 0.24 uM Alexa 594-labeled tau, final concentrations) in reagent buffer (100 mM sodium acetate pH 7) was dispensed into black solid 1536-well plates (Grenier) using a solenoid-based dispenser. Following transfer of 23 nL compound or DMSO vehicle by a pin tool, 2 uL/well heparin (20 uM final concentration) in reagent buffer was added and the plate centrifuged 15 s at 1000 RPM. Plates were incubated 6 hr at 37 C and then 1 uL/well ThT (30 uM final concentration) was added. After a 1 hr ambient incubation, the plates were read by an Envision (Perkin Elmer) to monitor ThT fluorescence (450/8 nm excitation and 510/23 nm emission). Keywords: NIH Roadmap, MLPCN, MLI, MLSMR, NCGC, qHTS, tau, tauopathies, Alzheimer's disease, fibril, neurodegeneration, aggregation
SMILES,Potency,"activity change, negative = inhibition"
CCOC(=O)c1nn(-c2ccc(OC)cc2)c(=O)c2c(N)scc12,631 nM (active) and 3.16 µM (active),–
O=C(O)CSc1cc(NS(=O)(=O)c2cccc([N+](=O)[O-])c2)c2ccccc2c1O,2 µM (active),–
COC(=O)c1c(NC(=O)CCCOc2cccc(C)c2)sc2c1C(C(=O)OC)CC2 (stereo not given),1.78 µM (active),–
O=C(Cc1ccccc1)Nc1sc2c(c1C(=O)Nc1ccc(Cl)cc1)CCOC2,–,-11.4% [at 57.1 µM] (inactive)
CCN(CC)c1ccc2oc(=O)c(C)nc2c1,10 µM (active),–
Nc1scc2c(C(=O)N3CCOCC3)nn(-c3ccccc3)c(=O)c12,11.2 µM (active),–
COc1ccc(Cl)cc1NC(=O)c1c(NCc2sccc2C)sc2c1CCCC2,1 µM (active),–
O=C(NCCCO)Nc1ccc2nc(-c3ccco3)c(-c3ccco3)nc2c1,3.16 µM (active),–
CCOC(=O)c1nn(-c2ccccc2)c(=O)c(C#N)c1C,–,-7.32% [at 57.1 µM] (inactive)
CCN(c1ccccc1)S(=O)(=O)c1nnc(NC(=O)C(C)(C)C)s1,–,-3.75% (inactive)
Oc1ccccc1CNc1cccc2cccnc12,39.8 µM (active),–
CN(c1ccccc1)S(=O)(=O)c1nnc(NC(=O)COc2ccccc2)s1,–,-16.4% (inactive)
COc1ccc2oc(-c3ccc(NC(=O)c4ccc(N5CCOCC5)c([N+](=O)[O-])c4)cc3)nc2c1,–,-36.6% (inactive)
O=C(Nc1sc2c(c1C(=O)Nc1cccc(Cl)c1)CCCC2)c1cccs1,3.55 µM (active),–
COc1ccc(NC(=O)c2c(NC(=O)Cc3ccccc3)sc3c2CCCC3)cc1,–,-0.544% [at 57.1 µM] (inactive)
CC(=O)Nc1nc(C)c(-c2csc(Nc3ccc(O)cc3)n2)s1,15.8 µM (active),–
N#Cc1cccc(NC(=O)c2ccc3c(c2)N(Cc2cccc(Cl)c2)C(=O)c2ccccc2S3(=O)=O)c1,–,-3.7% (inactive)
CCN(CC)C(=O)c1nn(-c2ccc(OC)cc2)c(=O)c2c(N)scc12,10 µM (active),–
CCOC(=O)c1nn(-c2ccc(OC)cc2)c(=O)c2c(NC(=O)Cc3ccccc3)scc12,–,-28.9% [at 57.1 µM] (inactive)
COC(=O)C1CCc2sc(N)c(C(=O)OCc3ccccc3)c21 (stereo not given),–,-25.7% [at 57.1 µM] (inactive)

SMILES,Potency,"activity change, negative = inhibition"
COc1ccc(-n2nc(C(=O)O)c3csc(N)c3c2=O)cc1,1 µM (active),–
Nc1cc(-c2ccncc2)c[nH]c1=O,10 µM (active),–
NC[C@H](O)c1ccc(O)c(O)c1,5.62 µM (active),–
O=C(Nc1nnc(S(=O)(=O)Nc2ccccc2)s1)C1CCCCC1,–,-17.4% (inactive)
S=C1Cc2ccccc2N1,0.631 µM (active),–
COC(=O)C1CCc2sc(NC(=O)Cc3ccccc3)c(C(=O)Nc3ccc(Cl)cc3)c21 (stereo not given),–,-12.6% [at 57.1 µM] (inactive)
Cc1nc2ccccc2oc1=O,–,-2.55% (inactive)
Cc1cccc(NC(=O)c2c(NC(=O)c3ccccc3)sc3c2CCCC3)c1,7.94 µM (active),–
Nc1scc2c(C(=O)O)nn(-c3ccccc3)c(=O)c12,6.31 µM (active),–
CC(C)Cn1c(O)c(/C=C2\C=NN=C2c2ccccc2)sc1=S,–,-19.8% (inactive)
COc1ccc(S(=O)(=O)Nc2cc(Sc3ncn[nH]3)c(O)c3ccccc23)cc1,2.82 µM (active),–
COC(=O)c1c(N)sc2c1C(C(=O)OC)CC2 (stereo not given),–,-8.58% [at 57.1 µM] (inactive)
Cc1ccc(NC(=O)c2c(NC(=O)Cc3ccccc3)sc3c2CCCC3)cc1,–,-10.5% [at 57.1 µM] (inactive)
CC(=O)Nc1nc(C)c(-c2csc(Nc3cccc([N+](=O)[O-])c3)n2)s1,3.55 µM (active),–
CCOC(=O)c1nn(-c2ccccc2)c(=O)c2c(NC(=O)c3ccccc3)scc12,–,-7.04% [at 57.1 µM] (inactive)
CCn1nccc1C(=O)Nc1cc(Cl)cc(Cl)c1,–,-4.3% (inactive)
Cc1[nH]c(=O)c(C#N)cc1-c1ccncc1,–,-4.9% (inactive)
CCOC(=O)c1ccc(S(=O)(=O)Nc2nc3cc(S(=O)(=O)NC4=NCCCCC4)ccc3s2)cc1,10 µM (active),–
O=S(=O)(c1ccc(NC(=S)N/N=C/c2ccc(N3CCOCC3)cc2)cc1)N1CCOCC1,–,-9.1% (inactive)
O=C(NCc1cccnc1)C1CCN(S(=O)(=O)c2cccs2)CC1,–,-16.8% (inactive)
